Measurements published in PubChem BioAssay (NCATS).
Results filed as inconclusive are left out. The source made the active and inactive calls. The call rests on the fitted dose curve; in most records, active means well fitted cell-killing curve with a large enough effect; inconclusive means small, poorly fitted or top-dose-only effect; inactive means flat fitted curve, though single readings scatter. Numbered stars: 1 amine (or outer) side, 2 acyl side, 3 side chain; on linkers, the order of the positions; unused ones are H or OH. Bridge positions count the residues as written; N and C are the ends. Square brackets hold non-standard residues; d marks the D form. Peptide text beside a SMILES is read from it. I, II: the chains in the order shown. Actinocin(9to1) = Cc1c2oc3c(C)ccc(C(=O)[*:1])c3nc-2c(C(=O)[*:2])c(N)c1=O; NMeV = CN[C@H](C(=O)O)C(C)C; Sar = CNCC(=O)O
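Further: cells exposed to compound for 40 hours.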
Potency means the concentration at half of the fitted maximal effect.

Test: Cell Viability - SH-SY5Y (AID 544); further: nearly all actives have a fitted effect of over 55% in size;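 on viability change, negative = cytotoxic: 0% = DMSO alone and -100% = 100 µM tamoxifen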
Conditions: SH-SY5Y neuroblastoma cell viability; viability change, negative = cytotoxic: at 92.2 µM (top of the series)
In short: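 SH-SY5Y human neuroblastoma cells (1500/well) incubated 5 h, then compound-treated 40 h at 37 °C in complete medium. Viability read as intracellular ATP by CellTiter-Glo luminescence after 20 min; AC50 from Hill-equation fits of qHTS concentration-response.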
With `O=c1ccc2ccccc2o1` the “viability change, negative = cytotoxic” value was -5.57% (inactive).
In the case of `CC/C(=C(/CC)c1ccc(O)cc1)c1ccc(O)cc1`, the Potency is reported as 31.6 µM (active).
With `COc1cccc2c1C(=O)c1c(O)c3c(c(O)c1C2=O)C[C@@](O)(C(=O)CO)C[C@@H]3O[C@H]1C[C@H](N)[C@H](O)[C@H](C)O1` the Potency was 0.0126 µM (active).
In the case of `O=C(O)CCCCC(=O)O`, the “viability change, negative = cytotoxic” value is reported as 6.14% (inactive).
With `COC1=CC(=O)C[C@@H](C)[C@]12Oc1c(Cl)c(OC)cc(OC)c1C2=O` the Potency was 25.1 µM (active).
For `Oc1c(I)cc(Cl)c2cccnc12`, the viability change, negative = cytotoxic was -84.2% (active).
With `CCCCCCc1ccc(O)cc1O` the “viability change, negative = cytotoxic” value was -8.59% (inactive).
With `CC(O)C(=O)O` (stereo not given) the “viability change, negative = cytotoxic” value was -5.28% (inactive).
In the case of `C=CCc1ccc(O)c(OC)c1`, the “viability change, negative = cytotoxic” value is reported as -2.24% (inactive).
In the case of `Nc1ccc(C(=O)O)cc1`, the “viability change, negative = cytotoxic” value is reported as -9.33% (inactive).

Test: Cell Viability - Renal Proximal Tubule (AID 545); further: nearly all actives have a fitted effect of over 40% in size;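 on activity change, negative = cytotoxicity: 0% = DMSO only and -100% = 100 µM tamoxifen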
Conditions: renal proximal tubule cells viability, primary cells of rat origin; activity change, negative = cytotoxicity: at 91.7 µM (top of the series)
In short: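 Viability taken as intracellular ATP (CellTiter-Glo luminescence) after 40 hr, 37 °C compound treatment of primary proximal tubule cells from rat kidney, 1000 cells/well; Hill-equation fits of qHTS concentration-response data gave AC50.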
For `O=c1ccc2ccccc2o1`, the activity change, negative = cytotoxicity was -6.1% (inactive).
With `COc1cccc2c1C(=O)c1c(O)c3c(c(O)c1C2=O)C[C@@](O)(C(=O)CO)C[C@@H]3O[C@H]1C[C@H](N)[C@H](O)[C@H](C)O1` the Potency was 15.8 µM (active).
For `Cc1c2oc3c(C)ccc(C(=O)N[C@@H]4C(=O)N[C@H](C(C)C)C(=O)N5CCC[C@H]5C(=O)N(C)CC(=O)N(C)[C@@H](C(C)C)C(=O)O[C@@H]4C)c3nc-2c(C(=O)N[C@@H]2C(=O)N[C@H](C(C)C)C(=O)N3CCC[C@H]3C(=O)N(C)CC(=O)N(C)[C@@H](C(C)C)C(=O)O[C@@H]2C)c(N)c1=O` (I: T[dV]P[Sar][NMeV] / II: T[dV]P[Sar][NMeV]; ester I:1-I:C, II:1-II:C; linker I:N-II:N via Actinocin(9to1)), the Potency was 0.001 µM (active).
For `O=C(O)CCCCC(=O)O`, the activity change, negative = cytotoxicity was 1.76% (inactive).
With `CN(C)/N=N/c1nc[nH]c1C(N)=O` the activity change, negative = cytotoxicity was -19.1% (inactive).
With `NC(=NCCCCCCN=C(N)/N=C(\N)Nc1ccc(Cl)cc1)/N=C(\N)Nc1ccc(Cl)cc1` the activity change, negative = cytotoxicity was -102% (active).
With `CCCCCCc1ccc(O)cc1O` the activity change, negative = cytotoxicity was -9.26% (inactive).
In the case of `CC(O)C(=O)O` (stereo not given), the activity change, negative = cytotoxicity is reported as -2.48% (inactive).
In the case of `C=CCc1ccc(O)c(OC)c1`, the activity change, negative = cytotoxicity is reported as 5.39% (inactive).
For `Nc1ccc(C(=O)O)cc1`, the activity change, negative = cytotoxicity was -7.22% (inactive).
